Results on twelve molecules are retold here after PubChem BioAssay (EPA / NIEHS).

Calls of active or inactive are those of the source. The calls were made as follows: active = hit-call score of the fitted dose curve at least 0.9, where 1 is the maximum; inactive = score below 0.9.

Sequence of Cytochrome P450 2C18 (Homo sapiens) (P33260 whole entry, looked up): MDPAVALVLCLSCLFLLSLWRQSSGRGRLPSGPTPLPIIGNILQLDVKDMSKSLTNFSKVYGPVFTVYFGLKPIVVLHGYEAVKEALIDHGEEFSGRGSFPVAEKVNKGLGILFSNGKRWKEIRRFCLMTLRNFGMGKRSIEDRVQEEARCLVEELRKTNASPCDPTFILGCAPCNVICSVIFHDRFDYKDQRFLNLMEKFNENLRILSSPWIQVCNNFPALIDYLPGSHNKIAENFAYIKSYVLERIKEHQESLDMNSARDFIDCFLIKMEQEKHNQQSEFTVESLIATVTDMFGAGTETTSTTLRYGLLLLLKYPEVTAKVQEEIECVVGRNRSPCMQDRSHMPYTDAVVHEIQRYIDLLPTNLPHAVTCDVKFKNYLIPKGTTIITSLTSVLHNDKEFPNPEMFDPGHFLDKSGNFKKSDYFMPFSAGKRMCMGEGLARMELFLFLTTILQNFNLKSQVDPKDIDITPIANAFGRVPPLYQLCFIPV

The target in this assay is Cytochrome P450 2C18 (Homo sapiens) (UniProt P33260). Nature of the assay: NVS_ADME_hCYP2C18: NovaScreen (NVS) CYP450-related Enzyme Activity (ADME) Assay for human CYP2C18 (AID 2283103). Here is the method:
NVS_ADME_hCYP2C18 is a biochemical, single-readout assay that uses extracted gene-proteins in a cell-free assay. Measurements were taken 0.5 hour after chemical dosing in a 96-well plate.NVS_ADME_hCYP2C18 is one of one assay component(s) measured or calculated from the NVS_ADME_hCYP2C18 assay. It is designed to make measurements of enzyme activity, a form of enzyme reporter, as detected with fluorescence intensity signals by Fluorescence technology.Data from the assay component NVS_ADME_hCYP2C18 was analyzed into 1 assay endpoint. This assay endpoint, NVS_ADME_hCYP2C18, was analyzed in the positive analysis fitting direction relative to Acetonitrile as the negative control and baseline of activity. Using a type of enzyme reporter, loss-of-signal activity can be used to understand changes in the enzymatic activity as they relate to the gene CYP2C18. Furthermore, this assay endpoint can be referred to as a primary readout, because this assay has produced multiple assay endpoints where this one serves a enzymatic activity function. To generalize the intended target to other relatable targets, this assay endpoint is annotated to the cyp intended target family, where the subfamily is xenobiotic metabolism.
Binding assays used specific radioligands (tritiated, iodinated) with non-radioactive competitive displacement ligands in agonist or antagonist protocols (as indicated) and various reference compounds and inhibitors to titrate specific binding to receptors and transporters. Most enzyme assays (CYPs, kinases, phosphatases, proteases, HDACs) used recombinant protein and specific substrates (fluorescence mostly, some colorimetric and radioactive) and inhibitors, followed by a biochemical separation of substrate and product. All assays for the biochemical HTS were initially run in duplicate at a single concentration (10 uM for CYP450 assays and 25 uM for all others). Assay-chemical combinations meeting a pre-defined threshold (e.g., 30% inhibition and other criteria defined below) were then run in singleton concentration-response format with maximum concentration of 20 uM for CYPs and 50 uM for all others. Each assay was run with positive and negative controls, and concurrent controls on every plate. The follow-up (secondary) screen tested active chemical-pairs in concentration series, as well as a few additional assays not tested in the primary screen, some selected negative inactives, and several cases re-run in the concentration series for confirmatory purposes.
Take `CCOC1Oc2ccc(OS(C)(=O)=O)cc2C1(C)C` (configuration not stated): the AC50 was 5.65 µM (active).
On the same count and under the same terms, to `COP(=S)(OC)Oc1ccc([N+](=O)[O-])cc1` belongs 2.7 µM (active); to `CC(C)N(C(=O)COc1nnc(C(F)(F)F)s1)c1ccc(F)cc1`, 5.82 µM (active); to `CC(C)(C)C(O)/C(=C\c1ccc(Cl)cc1Cl)n1cncn1` (configuration not stated), 0.0386 µM (active).
For the molecule `Oc1ccc(Cl)cc1Cc1ccccc1`, the concentration at half-maximal activity (AC50) is 6.87 µM (active).
On the same count and under the same terms, the result for `COc1nn(CSP(=S)(OC)OC)c(=O)s1` reads 3.67 µM (active).
Consider `CC(C)(C)C(O)C(Oc1ccc(Cl)cc1)n1cncn1` (configuration not stated), for which the concentration at half-maximal activity (AC50) is 7.93 µM (active).
For the molecule `O=S(=O)(O)C(F)(F)C(F)(F)C(F)(F)C(F)(F)C(F)(F)C(F)(F)C(F)(F)C(F)(F)F`, the AC50 was 0.875 µM (active).
For the molecule `CC[C@H](C)[C@H]1O[C@]2(C=C[C@@H]1C)C[C@@H]1C[C@@H](C/C=C(\C)[C@@H](O[C@H]3C[C@H](OC)[C@@H](O[C@H]4C[C@H](OC)[C@@H](O)[C@H](C)O4)[C@H](C)O3)[C@@H](C)/C=C/C=C3\CO[C@@H]4[C@H](O)C(C)=C[C@@H](C(=O)O1)[C@]34O)O2` (tested in a mixture with another compound), the concentration at half-maximal activity (AC50) is 5.02 µM (active).
As for `O=C(O)C(F)(F)C(F)(F)C(F)(F)C(F)(F)C(F)(F)C(F)(F)C(F)(F)F`, the outcome was inactive.
In the case of `CCCN(CCOc1c(Cl)cc(Cl)cc1Cl)C(=O)n1ccnc1`, the half-maximal activity concentration (AC50) is 0.588 µM (active).
Consider `CN1CSC(=S)N(C)C1`, for which the half-maximal activity concentration (AC50) was 4.32 µM (active).

The AC50 is the concentration giving half of the maximal activity seen.
